Measurements as given in PubChem BioAssay AID1903 (Southern Research Specialized Biocontainment Screening …, 2009).
The whole screen tested about 310,000 compounds, of which about 1,200 (0.39%) were called active. How the calls were made is not given here. A selection follows. Potency and affinity values are given separately.

target: Large T antigen (Simian virus 40) (UniProt P03070); test: TAg ATPase/helicase activity blockers – biochemical (AID 1903); conditions: SV40 large T antigen ATPase/helicase inhibition assay; at 20 µM; hits give high values
Sequence (P03070 whole entry, looked up): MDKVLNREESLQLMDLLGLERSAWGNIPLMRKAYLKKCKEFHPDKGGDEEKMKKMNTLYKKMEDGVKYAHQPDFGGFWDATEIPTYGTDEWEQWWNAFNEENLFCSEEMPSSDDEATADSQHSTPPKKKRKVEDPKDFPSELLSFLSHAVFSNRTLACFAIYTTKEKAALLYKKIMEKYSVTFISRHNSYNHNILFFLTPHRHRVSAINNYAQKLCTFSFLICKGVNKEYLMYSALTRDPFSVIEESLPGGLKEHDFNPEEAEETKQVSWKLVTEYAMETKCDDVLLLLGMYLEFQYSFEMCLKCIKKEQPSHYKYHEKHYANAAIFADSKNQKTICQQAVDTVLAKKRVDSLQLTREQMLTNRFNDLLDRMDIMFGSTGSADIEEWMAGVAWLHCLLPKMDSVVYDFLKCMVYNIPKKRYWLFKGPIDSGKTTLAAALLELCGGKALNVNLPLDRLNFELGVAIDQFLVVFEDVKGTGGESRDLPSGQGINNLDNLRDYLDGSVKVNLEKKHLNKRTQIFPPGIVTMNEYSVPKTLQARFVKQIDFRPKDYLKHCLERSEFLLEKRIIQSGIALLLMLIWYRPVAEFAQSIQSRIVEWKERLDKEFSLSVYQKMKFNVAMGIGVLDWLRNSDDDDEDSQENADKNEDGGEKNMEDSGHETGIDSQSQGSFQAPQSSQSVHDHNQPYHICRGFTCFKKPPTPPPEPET

inhibition, inactive:
O=C(/C(=C(\[O-])c1ccccc1)[n+]1ccc2ccccc2c1)c1ccc([N+](=O)[O-])cc1 15%
O=[N+]([O-])c1cccc(S(=O)(=O)c2cccc([N+](=O)[O-])c2)c1 3.63%
CCC(C)N(C(=O)CSc1nnc(-c2ccco2)n1C)C1CCS(=O)(=O)C1 (stereo not drawn) 13.2%
CCc1nc2nc(C)c(NS(=O)(=O)c3ccc(C)c(C)c3)c(=O)n2[nH]1 4.17%
O=C(Oc1ccc(-c2nnco2)cc1)C1CCN(C(=O)c2ccc(F)cc2)CC1 5.55%
COC(=O)N/C(C)=C1/NC(=O)c2ccccc2C(c2ccccc2)N1 (stereo not drawn) 6.67%
O=C(O)c1ccc2c(=O)n3c(nc2c1)/C(=C/c1ccc(Cl)c(Cl)c1)CC3 24.8%
COc1ccc(NC(=O)C(CCS(C)(=O)=O)N2C(=O)c3ccccc3C2=O)cc1 (stereo not drawn) 11.7%
CC(=O)c1ccc(OC(=O)C(CCS(C)(=O)=O)N2C(=O)c3ccccc3C2=O)cc1 (stereo not drawn) 3.15%
CCOC(=O)N1CCN(C(=O)CC(C)S(=O)(=O)c2cc3c(cc2C)NC(=O)CO3)CC1 (stereo not drawn) 6.54%
Cc1ccc(-n2c(SCC(=O)OC(C)C)nnc2-c2ccncc2)cc1 9.08%
O=c1[nH]c2ccc(F)cc2[nH]c1=O 22.1%
Cc1cc(=O)c2ccccc2s1 23.3%
O=C1Nc2ccc(F)cc2C12SCCS2 -3.17%
O=c1[nH]c2ccccc2c2ccccc12 11.7%
CC(=O)N1CCN(c2cc(N3CCc4ccccc4C3)c(F)cc2[N+](=O)[O-])CC1 29.4%
COc1ccc(C(=O)O)cc1N1C(=O)Nc2ccccc2N1O 13.6%
O=C(NCc1cccs1)C1CC(O)CN1C(=O)Nc1ccccc1 (stereo not drawn) 3.53%
Nc1ccc(-c2nc3ccccc3[nH]2)cc1 6.85%
Nc1ccccc1Nc1nc2ccccc2[nH]1 26.5%
COc1ccc(CCNC(=O)c2cn(C)c3ccc(S(=O)(=O)N4CCOCC4)cc3c2=O)cc1OC 5.2%
C=CCNS(=O)(=O)c1ccc(OC)c(C)c1 1.44%
CN(C(=O)/C=C/c1ccc([N+](=O)[O-])s1)c1ccccc1 -0.18%
CCCN1C(=O)/C(=C/c2ccc(C)s2)NC1=S 8.4%
O=C(N/N=C/c1ccc([N+](=O)[O-])s1)C(O)c1ccccc1 (stereo not drawn) 4.11%
CCN1C(=O)/C(=C/c2ccc(C)s2)NC1=S 11.9%
O=C(/C=C/c1ccc([N+](=O)[O-])s1)N1CCN(c2ccccc2)CC1 16%
O=c1oc(/C=C/c2ccc([N+](=O)[O-])s2)nc2ccccc12 6.31%
CCCCc1c(C(=O)O)cc(OC)cc1C(=O)O 12.1%
O=C(CSc1nc(O)cc(=O)n1-c1ccc(Cl)c(Cl)c1)Nc1ccc(Cl)cc1Cl 28.9%
Cn1nccc1C(=O)N1CCC(Cc2ccccc2)CC1 11.7%
COC(=O)CC1C(=O)NCCN1C(=O)Nc1ccc(Cl)c(Cl)c1 (stereo not drawn) 4.47%
CCC(C)NC(=O)CCc1c(C)nc2c(c(C)nn2-c2ccccc2)c1C (stereo not drawn) 6.67%
CC(=O)c1c(C)oc2ccc(N(C(C)=O)S(=O)(=O)c3cccc4cccnc34)cc12 10.6%
FC(F)(F)c1ccc(Cl)c(NC2=NCCCCC2)c1 7.53%
CC(C)OC(=O)C(C(=O)C(F)(F)F)c1cc(NS(=O)(=O)c2ccc3ccccc3c2)c2ccccc2c1O (stereo not drawn) 15.1%
COc1ccc(/C=N/n2nnnc2N)cc1OC 11.7%
COc1cc(/C=N/n2nnnc2N)ccc1OC(C)=O 12.9%
CCOc1ccc(/C=N/n2nnnc2N)cc1OCC 5.4%
CCOc1cc(/C=N\n2nnnc2N)ccc1O 33.9%
O=C(NCc1ccccn1)c1ccc(Cl)c(S(=O)(=O)N2CCCCC2)c1 6.41%
COc1ccc(CNC(=O)C2CCN(S(=O)(=O)N3CCCCC3)CC2)cc1 7.96%
NC(=O)c1cc(S(=O)(=O)N2CCN(c3ccc([N+](=O)[O-])cc3)CC2)cs1 14.4%
CCOC(=O)c1cnc2cc(F)c(F)cc2c1N1CCOCC1 0.2%
O=C(COc1c(Cl)cc(Cl)cc1Cl)c1ccc(Cl)cc1 2.07%
Cc1ccc(NS(=O)(=O)c2ccc3c(c2)oc(=O)n3C)cc1 6.64%
CC(=O)Nc1ccc(NS(=O)(=O)c2ccc3c(c2)oc(=O)n3C)cc1 10.1%
Cc1ccc(NC(=O)CN2C(=O)c3ccccc3S2(=O)=O)c(C)c1 10.7%
CN(C)c1ccc(C(=O)NCC2CCCO2)cc1 (stereo not drawn) 5.69%
CN(C)c1ccc(CNCC2CCCO2)cc1 (stereo not drawn) 7.34%
COCC(=O)Nc1ccc(N(C)C)cc1 33.7%
CCCNC(=O)C(=O)Nc1ccc(N(C)C)cc1 18.4%
CC1CCN(C(=O)Cn2c(=O)n(CCCC(=O)NCc3ccco3)c(=O)c3sccc32)CC1 8.64%
O=C(Nc1ccccc1C(=O)Nc1ccccc1)c1cccs1 5.41%
Cc1c(C(=O)Nc2cc(S(=O)(=O)N3CCOCC3)ccc2N2CCOCC2)oc2ccccc12 0.37%
CCC(CC)C(=O)Nc1nnc(S(=O)(=O)N(CC)c2ccc(OC)cc2)s1 3.96%
Cc1ccc(S(=O)(=O)N2CCOCC2)cc1C(=O)c1nccn1C 8.29%
Cc1ccc(S(=O)(=O)ON=C2CCN(S(=O)(=O)c3ccccc3)CC2)cc1 1.39%
CC1=C/C(=N\OS(=O)(=O)c2ccccc2)C=CC1=O 26.7%
CCc1nnc(NC(=O)CSc2nnc(Cc3cc(=O)[nH]c(=O)[nH]3)n2-c2ccc(OC)cc2)s1 3.92%
NC(=NCCc1c[nH]c2ccccc12)NS(=O)(=O)c1ccc(F)cc1 -1.17%
CCCNCc1cc(OC)c(OCC(=O)NCCc2ccccc2)cc1Br 6.19%
COc1cccc(NC(=S)N2CCCC2c2ccc(OC)c(OC)c2)c1 (stereo not drawn) 12.4%
CCn1nc(C(=O)OCc2cccc(S(=O)(=O)N(C)C)c2)c2ccccc2c1=O 8.67%
Cc1ccc(-c2nn(C)c(=O)c3ccccc23)cc1S(=O)(=O)N1CCCC1 0.12%
CN(C)S(=O)(=O)c1cccc(N2C(=O)CC3(CCCCC3)CC2=O)c1 7.26%
O=C(O)c1ccccc1NS(=O)(=O)c1ccc2ccccc2c1 -0.61%
O=c1c2ccccc2sn1-c1ccc(S(=O)(=O)N2CCCC2)cc1 9.42%
O=C(O)c1ccccc1NS(=O)(=O)c1cccc(C(F)(F)F)c1 9.6%
CC(C)=CCc1c(O)ccc2c1OC(c1ccc(O)c(O)c1)CC2=O (stereo not drawn) 17%
O=C1CC(c2ccc(O)c(O)c2)Oc2cc(O)cc(O)c21 (stereo not drawn) 45.5%
Cc1ccc(OCCCCN2CCC(C)CC2)c(Br)c1 3.72%
Cc1ccc(C=C2C(=O)c3ccccc3C2=O)o1 12.7%
O=C1/C(=C\c2ccc(Br)o2)Cc2ccccc21 6.99%
O=C(COc1ccc(F)cc1F)N1CCCCCCC1 1.37%
Oc1cccc(NC(=S)Nc2ccccc2)c1 21.3%
Cc1cccc(OCC(=O)Nc2ccc(N3CCCC3)cc2)c1C -18.4%
O=C(O)c1ccc(NC(=S)NC(=O)c2cncc(Br)c2)cc1 13.1%
O=C(NC(=S)Nc1ccccc1O)c1ccccc1Cl 13.8%
O=C(NC(=S)Nc1ccc(Cl)cc1)c1cncc(Br)c1 10.2%
COc1ccc(NC(=S)NC(=O)c2ccccc2Cl)cc1 9.58%
CCOc1ccc(-c2ccc3nnc(SCC(=O)NCC4CCCO4)n3n2)cc1 (stereo not drawn) 20.9%
c1ccc2cc(Cn3ccnc3)ccc2c1 5.43%
C/C(=N\NC(=O)COc1ccc(C)cc1[N+](=O)[O-])c1cccs1 15%
N#Cc1ccc(CSc2nc(N)cc(N)n2)cc1 -0.44%
CC(C)CCn1c(=O)c2ccccc2n2c(CN3CCCC3)nnc12 15.1%
CCOCCCn1c(=O)c2ccccc2n2c(=S)[nH]nc12 31.1%
CC(C)CCn1c(=O)c2ccccc2n2c(CCl)nnc12 12.5%
Cn1c(=O)c2ccccc2n2c(=S)[nH]nc12 1.39%
O=C(Nc1ccc(S(=O)(=O)Nc2ncccn2)cc1)c1cnc(Cl)c(Cl)c1 24.8%
Cc1ccn(CCC(=O)Nc2ccc(-c3ccno3)cc2)n1 10.3%
C=C(c1cccc2ccccc12)P(=O)(O)O 8.15%
CCOC(=O)c1c(NC(=O)COC(=O)c2nc(Cl)ccc2Cl)sc(C(=O)N(C)C)c1C 3.76%
Cc1ccc(NC(=O)c2ccc(COc3ccccc3)o2)nc1 -5.11%
Cc1nc2ncccn2c1-c1csc(Nc2ccccc2)n1 16.1%
Fc1ccc(Nc2nc(-c3cccnc3)cs2)cc1 6.02%
CCN(CC)c1ccc(Nc2nc(-c3cccnc3)cs2)cc1 20.5%
Cc1ccc(Nc2nc(-c3c(C)nc4ncccn34)cs2)cc1 17.2%
